High-throughput results: PubChem BioAssay, National Center for Advancing Translational Sciences (NCATS)
This is a sample that favours compounds with a hit; in the whole collection about 4.7% have one here.
HTT promoter inh: inhibits huntingtin promoter activity | HEK293 HTT promoter firefly luciferase reporter, 24 h | Potency, µM (series often up to 57.5 µM), hits mostly inhibitors | hit rate 0.93% among 48,000; also: nearly all actives have a fitted effect of over 50% in size
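Quantitative HTS used concentration series of up to 57.5 uM final on HEK293 luciferase reporter cells, 24 h at 37 degrees C. Readout was Dual-Glo firefly luminescence.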
HTT-AS promoter: HTT-AS promoter activation; HEK293 HTT-AS promoter firefly luciferase reporter, 24 h; response scale: percent change from vehicle, -100% = no light; Potency, µM (doses to about 57.5 µM), hits mostly activators; hit rate 0.24% among 48,000; also: nearly all actives have a fitted effect of over 55% in size
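HEK293 cells carrying firefly luciferase reporters were seeded at 2,500 per well in Opti-MEM and cultured for 24 h. They were then treated with compounds at up to 57.5 uM final for 24 h at 37 degrees C before Dual-Glo luminescence readout.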
FH mod: Identification of activators of human fumarate hydratase by quantitative high-throughput screening | Potency, µM (top dose mostly 79.9 µM), usual class: inhibitors | hit rate 0.22% among 54,000 | FH coupled MDH/diaphorase resazurin fluorescence, 15 min; also: the screen sought activators but most active calls are inhibition curves; nearly all actives have a fitted effect of over 45% in size
NTMT1 inhibitor: inhibitors of human N-terminal methyltransferase NTMT1 | Potency, µM (series often up to 114 µM), hits mostly inhibitors | hit rate 2.5% among 59,000 | NTMT1 MTase-Glo SAH luminescence, purified enzyme | Q9BV86 | AID 1645870; also: nearly all actives have a fitted effect of over 65% in size
DRV1 agonist: GPR32 (DRV1) agonism, beta-arrestin recruitment; O75388; CHO-K1 GPR32 beta-arrestin PathHunter luminescence, 90 min; zero percent set by DMSO-only wells; activation, % at 76.9 µM; hit rate 2.5% among 48,000; AID 1346428;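 active = activation of at least 60% and not above a set upper limit, about 1 call in 100 departs from these limits; inconclusive = activation of 40% to 60%, or above that upper limit; inactive = activation under 40%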
Target sequence (O75388 whole entry, looked up): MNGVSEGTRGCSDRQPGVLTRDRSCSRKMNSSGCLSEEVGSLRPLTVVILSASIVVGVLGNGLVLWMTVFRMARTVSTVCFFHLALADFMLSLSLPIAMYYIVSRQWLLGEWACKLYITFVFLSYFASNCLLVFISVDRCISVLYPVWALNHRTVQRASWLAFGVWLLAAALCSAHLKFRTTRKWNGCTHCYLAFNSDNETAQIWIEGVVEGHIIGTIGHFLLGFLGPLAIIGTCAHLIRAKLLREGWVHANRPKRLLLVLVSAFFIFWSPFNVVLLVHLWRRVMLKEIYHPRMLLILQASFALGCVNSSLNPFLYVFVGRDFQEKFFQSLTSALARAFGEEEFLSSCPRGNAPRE
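Cells are plated overnight, treated with compounds in DMSO for 90 minutes at 37 °C, and developed with PathHunter detection reagent for 1 hour before luminescence is read; signal reflects beta-arrestin binding to GPR32 in engineered CHO-K1 cells.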
Of the large screens only hits and unclear results are named; the others gave an inactive call; ! = repeats disagree. Unless noted, calls follow the shape of the dose curve; as a rule, active = well fitted curve in the direction sought with a large enough effect; inconclusive = small, poorly fitted or top-dose-only effect, or another doubt; inactive = no such curve, though single readings can be large; an effect the other way counts as inactive or inconclusive.

N#Cc1cc2c(nc1SCC(=O)Nc1ccc(Cl)c(C(F)(F)F)c1)C1CCN2CC1	HTT promoter inh 16µM
CC1=C(O)C(=O)C=C2C1=CC=C1[C@@]2(C)CC[C@@]2(C)[C@@H]3C[C@](C)(C(=O)O)CC[C@]3(C)CC[C@]12C	HTT promoter inh inconclusive, FH mod inconclusive, NTMT1 inhibitor 16µM! (no result: DRV1 agonist)
COc1ccc2c(c1)c(CCN(C)C)cn2S(=O)(=O)c1ccccc1	none (no result: HTT promoter inh, HTT-AS promoter, DRV1 agonist)
CCC(COC(=O)c1cc(OC)c(OC)c(OC)c1)(c1ccccc1)N(C)C (stereo not given)	DRV1 agonist 97
Cc1cccc(CN2CC=C(c3noc(CCC(=O)Nc4ccc(C)c(F)c4)n3)CC2)c1	FH mod inconclusive, DRV1 agonist 94
CCOC(C(=O)OCCN(C)C)(c1ccccc1)c1ccccc1	none
C[C@]12CC[C@H](O)CC1=CC[C@@H]1[C@@H]2CC[C@]2(C)C(=O)CC[C@@H]12	DRV1 agonist 73
COc1ccc(NC(=O)CCc2nc(C3=CCN(Cc4cccc(Cl)c4)CC3)no2)c(OC)c1	HTT promoter inh inconclusive
CCCCCn1cc(C(=O)Oc2cccc3cccnc23)c2ccccc21	none (no result: HTT promoter inh, HTT-AS promoter, DRV1 agonist)
COc1ccc(NC(=O)CCc2nc(C3=CCN(Cc4cccc(Cl)c4)CC3)no2)cc1OC	HTT promoter inh inconclusive, FH mod inconclusive, NTMT1 inhibitor inconclusive, DRV1 agonist 94
COc1cc(N2CCN(C)CC2)ccc1N	none (no result: HTT promoter inh, HTT-AS promoter, DRV1 agonist)
CO[C@H]1CCC(O[C@H]2C[C@H]([C@]3(C)CC[C@]4(C[C@H](O)[C@@H](C)[C@@H]([C@@H](C)/C=C(\C)C(=O)[C@H](C)C[C@H](C)C(=O)O)O4)O3)O[C@]3(O[C@@H]([C@H]4O[C@@](O)(CO)[C@H](C)C[C@@H]4C)C[C@@H]3C)[C@@H]2C)O[C@@H]1C (stereo not given in full)	none (no result: HTT promoter inh, HTT-AS promoter, FH mod, DRV1 agonist)
COC1CC(OC2CCC3(C)C(CCC4C3CCC3(C)C(C5=CC(=O)OC5)C(OC(C)=O)CC43O)C2)OC(C)C1OC1OC(CO)C(O)C(O)C1O (stereo not given)	none (no result: HTT promoter inh, HTT-AS promoter, DRV1 agonist)
C[C@@H](CN1CCC(n2c(=O)[nH]c3cc(Br)ccc32)CC1)NC(=O)[C@@H]1C[C@H]1c1ccccc1	none (no result: HTT promoter inh, HTT-AS promoter, DRV1 agonist)
C[C@@]1(C(=O)O)CC[C@]2(C)CC[C@]3(C)C4=CC(=O)c5cc(O)c(O)cc5[C@]4(C)CC[C@@]3(C)[C@@H]2C1	none (no result: HTT promoter inh, HTT-AS promoter, DRV1 agonist)
CCOC(=O)C1(c2ccccc2)CCN(CCc2ccc(N)cc2)CC1	none
CC(=O)O[C@H]1CC[C@@]2(CI)C(=CC[C@@H]3[C@@H]2CC[C@]2(C)C(=O)CC[C@@H]32)C1	NTMT1 inhibitor inconclusive (no result: HTT promoter inh, HTT-AS promoter, DRV1 agonist)
C[C@H](N)C(=O)c1ccccc1	NTMT1 inhibitor 112µM
N#Cc1cc2c(nc1SCC(=O)Nc1ccc(C(F)(F)F)cc1)C1CCN2CC1	HTT promoter inh 14µM
